Screening data deposited in PubChem BioAssay by Johns Hopkins Ion Channel Center.
KCNQ2 block = blocks the rat KCNQ2 potassium channel; O88943; CHO-K1 KCNQ2, FluxOR thallium flux, 20 min; hits give low values; B-score at 10 µM; actives 1.1% (n = 310,000);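 active = fluorescence ratio B-score at most minus 3 library SDs, with starting brightness B-score within 2 library SDs, cut at about -5.5 in these data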
KCNQ2 enhance = potentiators of rat KCNQ2 potassium channel | O88943 | CHO-K1 KCNQ2, FluxOR thallium flux fluorescence; hits give high values | B-score at 10 µM | actives 0.54% (n = 310,000);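 active = fluorescence ratio B-score at least 3 SD of library B-scores, with initial fluorescence B-score within 3 of them, cut at about 5.3 in these data; same plate scores as AID 2156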;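 also: B-score of peak minus minimum over baseline fluorescence ratio after K+ and Tl+ stimulus; positive B-score means potentiation of KCNQ2 with more thallium influx and brighter signal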
Kir21 confirm = confirmation of mouse Kir2.1 potassium channel inhibitors. Kir2.1-expressing cells, FluxOR thallium flux fluorescence; hits give low values. shares compounds with KCNQ2 enhance. AID 2032. Tl flux remaining, % of negative control (hits give low values), % at 10 µM. actives 41% (n = 2,300);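 active = Primary-screen hit whose thallium flux fell at least 3 control SD below untreated wells in both duplicates, with normal baseline fluorescence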;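 also: 0% = blank wells without stimulus and 100% = stimulated no-compound controls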
HEK293 Tl flux = counter-screen for Kir2.1 inhibitors: effect in parental HEK293 cells; shares compounds with KCNQ2 enhance; FluxOR thallium flux fluorescence; 0% = unstimulated blank wells; FluxOR signal as % of negative control (100 = no effect), % at 10 µM; actives 19% (n = 2,300);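 active = dye signal at least 3 control SD above or below untreated wells in both duplicates, raw fluorescence within 3, either direction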;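 also: percent is based on the flux ratio of peak minus minimum fluorescence over baseline F0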
CHO-K1 Tl ctr = counter-screen for KCNQ2 potentiators: effect in parental CHO-K1 cells; shares compounds with KCNQ2 enhance; FluxOR thallium flux fluorescence; zero = vehicle mean+3SD, 100% = vehicle-minus-blank window; activity increase over 3SD of controls, % at 10 µM; actives 43% (n = 1,200); AID 2282;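 active = signal rise of at least 3 SD above the untreated control mean, in both duplicate wells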;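 also: counter screen of KCNQ2 potentiator hits so any rise reflects channel-independent effects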
KCNQ1 sel pot = tests whether KCNQ2 potentiators also act on human KCNQ1; shares compounds with KCNQ2 enhance; CHO KCNQ1 stable, FluxOR thallium flux fluorescence; beyond 3SD, as % of vehicle-control signal; activation over 3SD threshold, % at 10 µM; actives 28% (n = 1,200); AID 2283;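 active = fluorescence ratio rise of at least 3 SD of vehicle wells above their mean, in both replicate wells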;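 also: 0% = vehicle mean plus 3 SD and 100% = vehicle minus unstimulated blank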
KCNQ2 pot conf = confirmation of rat KCNQ2 potassium channel potentiators | actives 68% (n = 1,200) | CHO-KCNQ2 cells, FluxOR thallium flux fluorescence | shares compounds with KCNQ2 enhance | potentiation, less the hit threshold, % at 10 µM;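 active = fluorescence ratio rising 3 SD or more over the vehicle control mean in both replicates, plus primary screen hit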;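 also: peak minus minimum thallium fluorescence divided by baseline after K/Tl stimulus; 0% = vehicle mean plus 3 SD and 100% = vehicle minus unstimulated blank difference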
Kir21 spec = mouse Kir2.1 off-target activity of KCNQ2 potentiators; shares compounds with KCNQ2 enhance; HEK293 Kir2.1, FluxOR thallium flux fluorescence; activity over 3SD threshold, % at 10 µM; actives 2% (n = 1,200); AID 2345;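 active = fluorescence ratio rise of at least 3 SD above the vehicle-control mean, seen in both replicates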;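 also: 0% = vehicle mean plus 3 SD and 100% = vehicle minus no-stimulus blank window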
KCNQ2 W236L MoA = potentiates the retigabine-insensitive rat KCNQ2 W236L mutant channel. shares compounds with KCNQ2 enhance. CHO KCNQ2-W236L, automated patch clamp current. current increase over 3SD of negative controls (%), hits give high values, % at 25 µM. actives 10% (n = 940). AID 2558;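 active = current increase at least 3 SD of the untreated controls above them in both duplicate recordings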
Target sequence (O88943 whole entry W236L, looked up): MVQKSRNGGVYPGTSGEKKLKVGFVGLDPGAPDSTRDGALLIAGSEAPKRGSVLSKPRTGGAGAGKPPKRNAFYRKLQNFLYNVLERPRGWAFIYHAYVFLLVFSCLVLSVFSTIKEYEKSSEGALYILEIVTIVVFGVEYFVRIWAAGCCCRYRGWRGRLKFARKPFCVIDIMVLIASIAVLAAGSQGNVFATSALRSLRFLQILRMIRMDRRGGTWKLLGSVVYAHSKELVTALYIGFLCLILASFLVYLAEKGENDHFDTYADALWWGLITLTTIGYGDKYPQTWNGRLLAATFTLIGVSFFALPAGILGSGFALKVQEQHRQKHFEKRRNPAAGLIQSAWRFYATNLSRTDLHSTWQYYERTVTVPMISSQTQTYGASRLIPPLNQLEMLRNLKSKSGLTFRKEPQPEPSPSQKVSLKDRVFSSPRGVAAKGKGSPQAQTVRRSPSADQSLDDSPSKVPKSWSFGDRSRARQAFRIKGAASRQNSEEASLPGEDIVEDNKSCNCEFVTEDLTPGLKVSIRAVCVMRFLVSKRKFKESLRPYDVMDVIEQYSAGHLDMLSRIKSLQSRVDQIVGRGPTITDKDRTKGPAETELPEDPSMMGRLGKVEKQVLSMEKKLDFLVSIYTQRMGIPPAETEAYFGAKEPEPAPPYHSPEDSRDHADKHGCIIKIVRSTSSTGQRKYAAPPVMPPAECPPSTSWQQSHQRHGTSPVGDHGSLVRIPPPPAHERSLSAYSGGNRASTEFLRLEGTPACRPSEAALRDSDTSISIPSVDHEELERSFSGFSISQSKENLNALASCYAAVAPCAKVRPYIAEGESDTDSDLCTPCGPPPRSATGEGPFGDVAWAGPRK
The depositor's hits bear a star; i = inactive; · = not tested or not shown. Only some compounds are listed: those with a hit (about 1.6% of all), similar ones and a draw of the others.

SMILES	KCNQ2 block	KCNQ2 enhance	Kir21 confirm	HEK293 Tl flux	others
N#Cc1c(-n2cccc2/C=N/O)sc2c1CCCC2	i	·	46%*	i
N=c1c2c(-c3ccccc3)c(-c3ccccc3)oc2ncn1CCN1CCOCC1	i	·	·	·
COc1ccc(C(=O)CN2Cc3ccccc3C2=N)cc1	i	0.08	24%*	i
Cc1noc(C)c1CSc1nc2ccccc2n1CCc1ccccc1	-6*	-6	66%*	i
CCCCCCOc1ccc(NC(=O)CC2C(=O)N(CC)C(=S)N2Cc2ccco2)cc1 (configuration not stated)	i	·	·	·
CC1(CCBr)C(=O)N(c2ccccc2)c2ccccc21 (configuration not stated)	i	·	·	·
O=C(Cn1cncn1)N/N=C/c1ccccc1O	i	0.21	·	·
CSC1=C(C#N)C(CC(C)C)C(C(C)=O)=C(C)N1 (configuration not stated)	i	1.2	72%*	i
COc1cccc(NC(=O)Nc2ccncc2)c1	i	0.23	·	·
CCCN(C(=O)COC(=O)CNC(=O)c1ccc2ccccc2c1)c1c(N)n(Cc2ccccc2)c(=O)[nH]c1=O	i	0.06	·	·
Oc1ccc(Nc2nc(-c3ccc4ccccc4c3)cs2)cc1	i	·	·	·
COC(=O)c1ccc(COc2ccccc2/C=C(\C#N)C(=O)Nc2ccc(C)cc2C)cc1	i	·	·	·
CCC[C@H]1COCCS(=O)(=O)N1Cc1ccc(Br)cc1	i	0.37	i	128%*
N#CC1(N2CCN(C(=O)c3ccccc3)CC2)CCCCC1	i	·	·	·
O=C(Nc1cccc(F)c1)N(Cc1ccc(Cl)cc1)CC(O)C(F)(F)F (configuration not stated)	i	6.7*	i	i	CHO-K1 Tl ctr=-1;KCNQ1 sel pot=40*;KCNQ2 pot conf=14*;Kir21 spec=-27;KCNQ2 W236L MoA=i
CC1CC(C)C[N+](=C2C=C(N3CCCC3)CC(C)(C)C2)C1 (configuration not stated)	i	·	i	i
O=C(O)c1cc(-c2ccc3c(c2)OCO3)nc2ccccc12	i	0.1	·	·
COc1ccc(CN(CCN(C)C)c2ccccn2)cc1	i	1.3	·	·
CC(C)C1Cc2c(sc(NC(=S)NC(=O)c3ccccc3)c2C#N)CO1 (configuration not stated)	i	1.6	·	·
CCc1ccc(NC(=O)CC2C(=O)N(c3ccc(C)cc3)C(=O)N2C2CC2)cc1 (configuration not stated)	i	·	·	·
CCOc1ccc(-c2nnc(SCC(=O)O)n2Cc2ccccc2)cc1	i	·	·	·
O=C(CSc1nnc(-c2cccs2)n1Cc1ccccc1)NCc1ccc2c(c1)OCO2	i	·	·	·
C=CCn1c(SCc2cccc(C#N)c2)nnc1-c1ccccc1O	i	0.25	52%*	i
COC(=O)c1sccc1NC(=O)C1CC2CCC1C2 (configuration not stated)	i	1.1	·	·
CCN(CC(=O)NC(=O)NC1CCCC1)Cc1ccccc1	i	·	·	·
SMILES	KCNQ2 block	KCNQ2 enhance	Kir21 confirm	HEK293 Tl flux	others
Cc1ccc(/C=C(\C#N)C(=O)Nc2ccccn2)o1	i	0.81	·	·
C/C(=N\NC(=O)c1cc2ccccc2cc1O)c1ccccn1	i	5.9*	i	166%*	CHO-K1 Tl ctr=-9;KCNQ1 sel pot=3.0*;KCNQ2 pot conf=-9;Kir21 spec=-29
CCCc1cnc(NCCNCC(O)COc2ccc(Cl)c(Cl)c2)nc1 (configuration not stated)	i	·	68%*	i
OCc1ccccc1OCCOc1ccc(Cl)c2cccnc12	i	·	·	·
CCc1ccc(S(=O)(=O)NCCc2csc(-c3ccccc3)n2)s1	i	·	·	·
Cc1cc(C)c(S(=O)(=O)N2CCC(C(=O)NCc3ccc(Cl)cc3Cl)CC2)c(C)c1	i	6*	i	i	CHO-K1 Tl ctr=-5;KCNQ1 sel pot=-52;KCNQ2 pot conf=-2;Kir21 spec=-36
Cc1ccc(NC(=O)CCN2CC(C)OC(C)C2)cc1 (configuration not stated)	i	0.48	·	·
O=c1c2cc(Br)ccc2nc(-c2ccccc2)n1O	i	7.8*	i	426%*	CHO-K1 Tl ctr=-16;KCNQ1 sel pot=-16;KCNQ2 pot conf=50*;Kir21 spec=-9;KCNQ2 W236L MoA=i
CCOc1ccc(NC(=O)CN(C)C(=O)c2sc3ccccc3c2Cl)cc1OCC	i	·	·	·
O=C(Nc1ccc2[nH]ccc2c1)c1ccccc1	i	2	·	·
S=C(NCc1ccccc1)Nc1nccs1	i	9*	i	i	CHO-K1 Tl ctr=26*;KCNQ1 sel pot=-18;KCNQ2 pot conf=-19;Kir21 spec=-37
COc1ccc2ccccc2c1CNCc1ccc(C)cc1	i	·	22%*	i
Cc1nnc2n(-c3ccccc3)c(=O)c3c4c(sc3n12)COC(C(C)C)C4 (configuration not stated)	i	0.2	·	·
CCOC(=O)N1CCN(C(=O)Cn2nc(C)n3nc(-c4ccccc4)cc3c2=O)CC1	i	·	·	·
CC(C)(C)NCCOCCOc1ccccc1-c1ccccc1	i	1.7	·	·
Cc1c(C(=O)OCC(=O)N2CC(C)OC(C)C2)oc2ccc(Br)cc12 (configuration not stated)	i	·	·	·
Cc1ccc([N+](=O)[O-])cc1NC(=O)c1ccc(CSc2ccccc2)cc1	i	0.57	·	·
Cc1nn(C)c(C(=O)NC(=S)Nc2ccc([N+](=O)[O-])cc2)c1Cl	i	8.4*	i	132%*	CHO-K1 Tl ctr=-19;KCNQ1 sel pot=-9;KCNQ2 pot conf=0.7*;Kir21 spec=-28;KCNQ2 W236L MoA=i
Cc1cccc(NC(=O)c2ccc3nccnc3c2)c1C	i	0.29	·	·
O=C(NCC1COc2ccccc2O1)c1cccs1 (configuration not stated)	i	·	·	·
Fc1ccc(NC(=S)Nc2ccccc2N2CCOCC2)cc1Cl	i	·	63%*	134%*
CC(Oc1ccc(Cl)cc1)c1ccnn1S(=O)(=O)c1ccc(Cl)cc1 (configuration not stated)	i	·	·	·
